The values that follow come from ChEMBL document CHEMBL2218924, “A broad activity screen in support of a chemogenomic map for kinase signalling research and drug discovery” (Biochem J, 2013).

Assay [1] concerns the target Calcium/calmodulin-dependent protein kinase type 1 (Homo sapiens) (UniProt Q14012). The conditions noted are these: at 1 µM.
Assay [2] shares this target. To be noted: at 10 µM.
The target in assay [3] is Calcium/calmodulin-dependent protein kinase type II subunit beta (Homo sapiens) (UniProt Q13554). The conditions noted are these: at 1 µM.
Assay [4] has the same target. To be noted: at 10 µM.
In assay [5] the target is Calcium/calmodulin-dependent protein kinase type II subunit gamma (Homo sapiens) (UniProt Q13555). To be noted: at 1 µM.
Assay [6] shares this target. The conditions noted are these: at 10 µM.
For assay [7], the target named is Calcium/calmodulin-dependent protein kinase type II subunit delta (Homo sapiens) (UniProt Q13557). The conditions noted are these: at 1 µM.
The target is the same in assay [8]. The conditions noted are these: at 10 µM.
Assay [9] addresses T1, Calcium/calmodulin-dependent protein kinase type IV (Homo sapiens) (UniProt Q16566).
T1 sequence (whole entry): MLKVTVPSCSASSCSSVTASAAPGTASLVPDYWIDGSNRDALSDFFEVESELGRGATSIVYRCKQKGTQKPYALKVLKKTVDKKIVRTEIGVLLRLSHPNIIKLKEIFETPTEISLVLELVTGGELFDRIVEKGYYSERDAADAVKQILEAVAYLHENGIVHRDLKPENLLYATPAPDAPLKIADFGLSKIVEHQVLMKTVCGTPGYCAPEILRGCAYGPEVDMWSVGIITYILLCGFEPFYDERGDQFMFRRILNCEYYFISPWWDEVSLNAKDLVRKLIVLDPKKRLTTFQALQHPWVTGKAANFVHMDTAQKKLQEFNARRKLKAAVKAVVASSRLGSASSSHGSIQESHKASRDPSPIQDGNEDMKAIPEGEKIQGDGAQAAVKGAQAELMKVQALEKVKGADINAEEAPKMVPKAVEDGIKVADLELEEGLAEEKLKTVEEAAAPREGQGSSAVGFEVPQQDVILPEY
To be noted: at 1 µM.

Assay [10] deals with T1, Calcium/calmodulin-dependent protein kinase type IV (Homo sapiens). To be noted: at 10 µM.
Assay [11] has as its target Death-associated protein kinase 1 (Homo sapiens) (UniProt P53355). The conditions noted are these: at 10 µM.
Assay [12] has as its target T2, Serine/threonine-protein kinase DCLK2 (Homo sapiens) (UniProt Q8N568).
T2 sequence (whole entry): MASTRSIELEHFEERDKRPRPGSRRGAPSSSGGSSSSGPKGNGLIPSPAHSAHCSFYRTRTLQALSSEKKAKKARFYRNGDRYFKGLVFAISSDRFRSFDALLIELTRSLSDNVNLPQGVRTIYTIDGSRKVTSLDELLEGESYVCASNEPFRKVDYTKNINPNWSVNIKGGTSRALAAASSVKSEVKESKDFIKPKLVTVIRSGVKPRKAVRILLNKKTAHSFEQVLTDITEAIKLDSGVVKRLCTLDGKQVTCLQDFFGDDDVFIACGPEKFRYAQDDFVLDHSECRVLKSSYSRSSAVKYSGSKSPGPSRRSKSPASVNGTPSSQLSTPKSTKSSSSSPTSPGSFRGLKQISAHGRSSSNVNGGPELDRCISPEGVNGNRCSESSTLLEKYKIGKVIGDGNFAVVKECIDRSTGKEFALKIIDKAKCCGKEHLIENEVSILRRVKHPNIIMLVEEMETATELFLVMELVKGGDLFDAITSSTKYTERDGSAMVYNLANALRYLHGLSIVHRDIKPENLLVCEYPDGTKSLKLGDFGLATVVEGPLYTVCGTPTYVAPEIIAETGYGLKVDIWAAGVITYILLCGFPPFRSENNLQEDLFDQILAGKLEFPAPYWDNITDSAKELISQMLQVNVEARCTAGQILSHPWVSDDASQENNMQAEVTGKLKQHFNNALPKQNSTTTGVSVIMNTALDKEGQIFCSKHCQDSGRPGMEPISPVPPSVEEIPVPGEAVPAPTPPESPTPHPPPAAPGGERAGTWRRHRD
To be noted: at 1 µM.

Assay [13] concerns the target T2, Serine/threonine-protein kinase DCLK2 (Homo sapiens). To be noted: at 10 µM.
Assay [14] addresses T3, Myotonin-protein kinase (Homo sapiens) (UniProt Q09013).
T3 sequence (whole entry): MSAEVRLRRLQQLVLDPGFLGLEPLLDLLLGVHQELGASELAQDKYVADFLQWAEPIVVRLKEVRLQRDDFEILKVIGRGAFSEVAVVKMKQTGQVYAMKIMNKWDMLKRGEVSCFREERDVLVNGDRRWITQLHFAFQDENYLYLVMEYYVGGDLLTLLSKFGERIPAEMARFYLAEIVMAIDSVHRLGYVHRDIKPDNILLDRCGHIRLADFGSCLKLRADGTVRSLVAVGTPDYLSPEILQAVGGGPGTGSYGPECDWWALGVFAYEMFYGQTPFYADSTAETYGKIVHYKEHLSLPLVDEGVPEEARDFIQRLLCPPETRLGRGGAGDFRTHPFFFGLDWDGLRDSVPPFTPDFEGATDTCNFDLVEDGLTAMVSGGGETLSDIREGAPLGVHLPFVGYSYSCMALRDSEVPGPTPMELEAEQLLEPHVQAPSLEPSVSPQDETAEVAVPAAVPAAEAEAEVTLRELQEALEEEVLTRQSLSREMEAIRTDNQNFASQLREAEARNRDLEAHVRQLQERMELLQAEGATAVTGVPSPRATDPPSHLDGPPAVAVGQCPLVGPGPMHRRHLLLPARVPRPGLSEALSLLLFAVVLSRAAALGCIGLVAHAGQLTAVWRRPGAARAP
To be noted: at 1 µM.

Assay [15] concerns the target T3, Myotonin-protein kinase (Homo sapiens). The conditions noted are these: at 10 µM.
The target of assay [16] is T4, Serine/threonine-protein kinase 17A (Homo sapiens) (UniProt Q9UEE5).
T4 sequence (whole entry): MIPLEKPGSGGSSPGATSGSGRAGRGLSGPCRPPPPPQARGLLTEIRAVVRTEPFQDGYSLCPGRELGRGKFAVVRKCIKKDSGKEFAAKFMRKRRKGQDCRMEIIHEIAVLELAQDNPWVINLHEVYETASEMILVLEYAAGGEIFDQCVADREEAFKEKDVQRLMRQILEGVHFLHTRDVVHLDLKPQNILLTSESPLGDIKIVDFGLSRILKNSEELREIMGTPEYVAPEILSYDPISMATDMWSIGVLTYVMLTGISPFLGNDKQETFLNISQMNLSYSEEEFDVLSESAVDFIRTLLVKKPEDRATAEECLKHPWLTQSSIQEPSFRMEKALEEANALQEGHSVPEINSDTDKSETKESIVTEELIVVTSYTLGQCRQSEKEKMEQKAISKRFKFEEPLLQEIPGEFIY
The conditions noted are these: at 1 µM.

For assay [17], the target named is Death-associated protein kinase 2 (Homo sapiens) (UniProt Q9UIK4). To be noted: at 1 µM.
Assay [18] shares this target. To be noted: at 10 µM.
Assay [19] concerns the target T5, Discoidin domain-containing receptor 2 (Homo sapiens) (UniProt Q16832).
T5 sequence (whole entry): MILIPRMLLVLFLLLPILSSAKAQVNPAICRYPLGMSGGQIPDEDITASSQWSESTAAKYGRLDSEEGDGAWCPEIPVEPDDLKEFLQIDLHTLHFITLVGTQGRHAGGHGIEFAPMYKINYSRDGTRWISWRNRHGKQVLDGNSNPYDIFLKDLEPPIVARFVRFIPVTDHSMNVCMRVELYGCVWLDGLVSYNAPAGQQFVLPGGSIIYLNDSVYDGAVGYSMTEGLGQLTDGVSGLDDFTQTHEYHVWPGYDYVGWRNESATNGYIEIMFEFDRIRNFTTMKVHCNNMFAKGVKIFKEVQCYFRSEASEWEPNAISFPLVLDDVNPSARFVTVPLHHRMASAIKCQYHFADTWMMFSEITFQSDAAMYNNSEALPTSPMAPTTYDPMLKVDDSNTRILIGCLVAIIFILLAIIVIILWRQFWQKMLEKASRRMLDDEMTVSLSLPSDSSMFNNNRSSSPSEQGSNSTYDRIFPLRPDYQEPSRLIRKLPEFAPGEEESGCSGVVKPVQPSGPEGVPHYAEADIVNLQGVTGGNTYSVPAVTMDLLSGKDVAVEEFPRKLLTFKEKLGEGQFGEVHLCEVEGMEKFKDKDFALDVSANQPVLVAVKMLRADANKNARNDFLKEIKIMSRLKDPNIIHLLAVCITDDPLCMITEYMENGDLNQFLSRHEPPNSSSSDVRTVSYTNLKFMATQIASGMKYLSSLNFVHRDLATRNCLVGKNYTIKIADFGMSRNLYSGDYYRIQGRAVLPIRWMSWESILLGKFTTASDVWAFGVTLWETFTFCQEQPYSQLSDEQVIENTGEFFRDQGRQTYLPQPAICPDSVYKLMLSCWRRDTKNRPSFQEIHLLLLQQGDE
To be noted: at 1 µM.

The target in assay [20] is T5, Discoidin domain-containing receptor 2 (Homo sapiens). The conditions noted are these: at 10 µM.

Calcium/calmodulin-dependent protein kinase type II subunit gamma (Homo sapiens), sequence (Q13555 whole entry): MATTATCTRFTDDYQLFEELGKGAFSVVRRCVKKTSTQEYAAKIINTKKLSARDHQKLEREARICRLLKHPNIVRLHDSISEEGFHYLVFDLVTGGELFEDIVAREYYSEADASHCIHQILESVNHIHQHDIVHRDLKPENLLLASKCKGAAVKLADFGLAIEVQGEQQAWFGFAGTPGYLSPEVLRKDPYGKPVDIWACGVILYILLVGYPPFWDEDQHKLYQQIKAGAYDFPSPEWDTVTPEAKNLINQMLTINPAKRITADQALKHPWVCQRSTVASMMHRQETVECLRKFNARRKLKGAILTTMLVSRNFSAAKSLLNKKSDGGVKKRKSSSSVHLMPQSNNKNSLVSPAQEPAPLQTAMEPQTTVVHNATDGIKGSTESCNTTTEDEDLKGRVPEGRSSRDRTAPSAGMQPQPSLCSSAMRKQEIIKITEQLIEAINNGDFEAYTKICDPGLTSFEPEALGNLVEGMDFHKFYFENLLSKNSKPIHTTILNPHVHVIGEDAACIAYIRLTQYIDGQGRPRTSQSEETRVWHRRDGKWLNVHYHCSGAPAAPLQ
Calcium/calmodulin-dependent protein kinase type II subunit beta (Homo sapiens), sequence (Q13554 whole entry): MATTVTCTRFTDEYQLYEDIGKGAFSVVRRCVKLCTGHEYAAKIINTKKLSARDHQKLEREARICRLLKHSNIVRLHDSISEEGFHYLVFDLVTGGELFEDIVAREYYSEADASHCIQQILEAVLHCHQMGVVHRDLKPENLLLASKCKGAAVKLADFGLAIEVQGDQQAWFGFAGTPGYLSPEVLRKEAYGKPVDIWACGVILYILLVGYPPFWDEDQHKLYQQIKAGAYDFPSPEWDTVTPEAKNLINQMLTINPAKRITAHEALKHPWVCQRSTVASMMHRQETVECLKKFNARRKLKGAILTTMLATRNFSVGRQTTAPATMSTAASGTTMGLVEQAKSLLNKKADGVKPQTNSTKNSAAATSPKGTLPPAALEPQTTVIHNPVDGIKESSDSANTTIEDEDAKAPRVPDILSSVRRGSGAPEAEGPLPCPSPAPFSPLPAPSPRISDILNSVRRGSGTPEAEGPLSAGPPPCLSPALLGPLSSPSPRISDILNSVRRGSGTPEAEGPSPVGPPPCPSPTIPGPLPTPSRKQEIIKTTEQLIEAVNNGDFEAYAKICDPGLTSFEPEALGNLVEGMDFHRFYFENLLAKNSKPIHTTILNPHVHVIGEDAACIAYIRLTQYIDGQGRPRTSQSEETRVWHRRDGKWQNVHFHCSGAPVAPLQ
Death-associated protein kinase 2 (Homo sapiens), sequence (Q9UIK4 whole entry, looked up): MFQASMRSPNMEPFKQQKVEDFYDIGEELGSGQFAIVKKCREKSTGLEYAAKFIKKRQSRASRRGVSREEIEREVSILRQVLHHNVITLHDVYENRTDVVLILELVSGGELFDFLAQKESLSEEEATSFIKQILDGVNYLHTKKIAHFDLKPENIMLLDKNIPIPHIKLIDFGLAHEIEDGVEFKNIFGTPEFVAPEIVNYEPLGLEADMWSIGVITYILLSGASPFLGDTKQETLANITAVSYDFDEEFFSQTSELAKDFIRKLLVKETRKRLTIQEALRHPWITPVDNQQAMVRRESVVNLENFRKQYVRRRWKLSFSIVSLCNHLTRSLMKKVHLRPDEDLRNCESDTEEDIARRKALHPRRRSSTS
Death-associated protein kinase 1 (Homo sapiens), sequence (P53355 whole entry, looked up): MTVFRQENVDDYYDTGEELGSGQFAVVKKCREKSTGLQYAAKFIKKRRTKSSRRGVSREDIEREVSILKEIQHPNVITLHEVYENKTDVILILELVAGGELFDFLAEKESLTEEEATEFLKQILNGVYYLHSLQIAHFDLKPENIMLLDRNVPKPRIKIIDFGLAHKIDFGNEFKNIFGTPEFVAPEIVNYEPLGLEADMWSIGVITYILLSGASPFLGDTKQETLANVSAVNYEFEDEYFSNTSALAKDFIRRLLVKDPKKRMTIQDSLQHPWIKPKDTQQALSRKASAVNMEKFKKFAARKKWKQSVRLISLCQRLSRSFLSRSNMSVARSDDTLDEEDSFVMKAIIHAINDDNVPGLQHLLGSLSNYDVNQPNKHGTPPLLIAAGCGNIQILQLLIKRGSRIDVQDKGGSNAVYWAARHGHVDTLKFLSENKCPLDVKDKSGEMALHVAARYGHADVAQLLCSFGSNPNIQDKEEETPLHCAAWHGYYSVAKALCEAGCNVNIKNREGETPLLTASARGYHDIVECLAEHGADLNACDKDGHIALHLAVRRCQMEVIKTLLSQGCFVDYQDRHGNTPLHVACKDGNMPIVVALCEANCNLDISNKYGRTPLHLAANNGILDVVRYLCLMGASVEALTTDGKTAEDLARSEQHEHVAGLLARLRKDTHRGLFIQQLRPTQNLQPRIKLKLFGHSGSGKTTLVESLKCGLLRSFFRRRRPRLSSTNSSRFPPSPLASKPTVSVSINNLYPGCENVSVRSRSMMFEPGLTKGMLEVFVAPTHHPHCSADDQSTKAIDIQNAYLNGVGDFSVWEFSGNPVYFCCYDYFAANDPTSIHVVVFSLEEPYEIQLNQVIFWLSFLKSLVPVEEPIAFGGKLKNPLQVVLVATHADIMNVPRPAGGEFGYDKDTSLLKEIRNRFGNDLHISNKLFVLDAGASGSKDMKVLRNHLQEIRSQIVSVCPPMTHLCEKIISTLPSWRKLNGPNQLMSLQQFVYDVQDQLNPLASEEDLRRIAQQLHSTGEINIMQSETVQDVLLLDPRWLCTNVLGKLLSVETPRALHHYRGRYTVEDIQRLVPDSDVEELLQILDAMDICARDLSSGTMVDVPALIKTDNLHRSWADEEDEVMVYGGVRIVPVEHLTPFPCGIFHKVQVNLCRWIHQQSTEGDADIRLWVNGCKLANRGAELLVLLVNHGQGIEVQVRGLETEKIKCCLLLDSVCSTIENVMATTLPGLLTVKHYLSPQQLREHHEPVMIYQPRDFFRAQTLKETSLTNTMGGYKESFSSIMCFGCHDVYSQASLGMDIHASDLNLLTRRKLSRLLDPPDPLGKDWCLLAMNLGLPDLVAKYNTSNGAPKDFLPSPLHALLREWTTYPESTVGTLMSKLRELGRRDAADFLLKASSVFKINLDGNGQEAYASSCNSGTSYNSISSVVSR
Calcium/calmodulin-dependent protein kinase type II subunit delta (Homo sapiens), sequence (Q13557 whole entry): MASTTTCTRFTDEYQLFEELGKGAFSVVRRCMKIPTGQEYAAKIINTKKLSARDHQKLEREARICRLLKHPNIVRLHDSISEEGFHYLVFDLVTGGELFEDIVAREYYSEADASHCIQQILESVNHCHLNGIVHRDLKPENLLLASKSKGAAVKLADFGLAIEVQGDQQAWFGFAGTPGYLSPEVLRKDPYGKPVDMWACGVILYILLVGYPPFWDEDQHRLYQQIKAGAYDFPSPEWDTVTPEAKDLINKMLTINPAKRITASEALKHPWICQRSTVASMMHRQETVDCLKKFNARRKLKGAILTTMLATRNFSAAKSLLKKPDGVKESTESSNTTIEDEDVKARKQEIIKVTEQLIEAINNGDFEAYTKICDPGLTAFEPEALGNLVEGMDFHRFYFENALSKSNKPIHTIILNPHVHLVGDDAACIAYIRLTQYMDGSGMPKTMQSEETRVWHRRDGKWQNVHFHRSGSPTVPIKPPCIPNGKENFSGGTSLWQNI
Calcium/calmodulin-dependent protein kinase type 1 (Homo sapiens), sequence (Q14012 whole entry, looked up): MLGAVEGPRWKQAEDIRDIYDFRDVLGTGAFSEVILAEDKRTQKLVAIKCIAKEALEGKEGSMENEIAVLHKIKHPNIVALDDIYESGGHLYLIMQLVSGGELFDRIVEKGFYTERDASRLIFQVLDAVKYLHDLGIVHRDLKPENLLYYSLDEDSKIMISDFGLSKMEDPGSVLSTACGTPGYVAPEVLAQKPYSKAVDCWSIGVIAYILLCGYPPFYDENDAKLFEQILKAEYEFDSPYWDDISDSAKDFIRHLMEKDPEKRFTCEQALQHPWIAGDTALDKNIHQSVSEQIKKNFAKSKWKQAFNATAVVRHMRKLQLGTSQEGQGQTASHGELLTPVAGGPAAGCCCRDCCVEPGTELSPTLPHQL

Turning to `Nc1n[nH]c2nc3ccccc3nc12`, the residual activity (commonly the signal under treatment as a percentage of the control signal) is 87% in assay [1]; 68% in [2]; 75% in [3]; 16% in assay [4]; 86% in [5]; 28% in [6]. The residual activity in assay [7] came out at 86%; in assay [8] it was 36%; in assay [9] it was 121%; in [10], 87%; in [11], 96%; in [12], 98%. For the same molecule, the residual activity in assay [13] turned out to be 84%; in assay [14], 98%; in assay [15], 76%; in [16], 86%.

As to `O=C(CCCc1ccc(-c2ccccc2F)cc1)Nc1ccc(O)cc1`, the residual activity amounted to 92% in assay [1]; 73% in assay [2]; 100% in [3]; 89% in [4]; 106% in assay [5]; 75% in [6]. Also, the residual activity in [7] worked out at 109%; in assay [8] it was 78%; in [9] it was 104%; in assay [11], 105%; in [17], 102%; in assay [18] it was 99%. In addition, the residual activity stood at 133% in assay [12]; 192% in assay [13]; 99% in [19]; 111% in [20]; 108% in assay [14]; 97% in [15].

For the molecule `COc1cc2nccc(Oc3ccc(NC(=O)Nc4cc(C)on4)c(Cl)c3)c2cc1OC`, the residual activity in assay [1] turned out to be 105%; in assay [2], 41%; in assay [3], 97%; in assay [4] it was 69%; in assay [5], 108%; in [6] it was 70%. The residual activity came out at 102% in [7]; 123% in assay [9]; 54% in [10]; 69% in assay [11]; 99% in assay [12]; 104% in assay [13]. The residual activity in assay [19] came out at 1%; in assay [20], 0%; in [14] it was 100%; in assay [15], 148%.

As for `COc1cc2ncnc(Nc3cccc(Cl)c3)c2cc1OC`, the residual activity worked out at 108% in assay [1]; 62% in [2]; 60% in [4]; 45% in assay [5]; 5% in assay [6]; 60% in assay [7]. Besides, the residual activity was 18% in assay [8]; 100% in assay [11]; 122% in assay [12]; 85% in [13]; 74% in [20]; 103% in [14]. Besides, the residual activity was 113% in [15] and 103% in assay [16].

Take `O=C1Nc2ccc(Cl)cc2/C1=C/c1cc(Cl)c(O)c(Cl)c1`: the residual activity came out at 96% in assay [1]; 63% in assay [2]; 69% in assay [3]; 23% in assay [4]; 62% in [5]; 10% in assay [6]. The residual activity in [7] worked out at 69%; in assay [8], 10%; in assay [11], 46%; in assay [17], 69%; in assay [18], 28%; in [12], 61%. The residual activity is 73% in [13], 138% in [15] and 71% in assay [16].

With `O=C(O)/C=C/c1cc(Br)c(Br)c(Br)c1Br`, the residual activity in [1] is 102%; in assay [2], 74%; in assay [3], 78%; in [4], 39%; in [5], 98%; in [6], 31%. Further, the residual activity in assay [7] is 83%; in assay [8] it was 26%; in [9], 94%; in [10] it was 80%; in assay [11], 62%; in assay [17], 91%. Also, the residual activity turned out to be 39% in [18]; 98% in assay [12]; 68% in assay [13]; 93% in assay [19]; 95% in assay [20]; 93% in assay [14]. The residual activity amounted to 76% in assay [15] and 79% in [16].
